This is a sample that favours compounds with a hit; in the whole collection about 11% have one here.
Pf growth 48h – Primary qHTS for delayed death inhibitors of the malarial parasite plastid, 48 hour incubation; actives 5.9% (n = 310,000); AID 504832, 2011; P. falciparum luciferase growth in erythrocytes, 48 h; Potency, µM (doses to about 28.7 µM), inactives show top-dose activity change, negative = inhibition, actives largely listed as inhibitors
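Firefly luciferase activity from engineered P. falciparum reports growth; inhibitors lower the luminescent signal. Cultures contained 2% hematocrit erythrocytes at 0.1% final parasitemia.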
AMA1-RON2 inh – qHTS for Inhibitors of AMA1-RON; Towards Development of Antimalarial Drug Lead: Primary Screen; AlphaScreen AMA1-biotinylated RON2 peptide binding; Potency, µM (highest dose often 58.2 µM), without a hit: at the top dose activity change, negative = inhibition, actives largely listed as inhibitors; actives 0.2% (n = 360,000); AID 720542, 2013;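 note: 0% = vehicle wells and -100% = peptide control; nearly all actives have a fitted effect of over 45% in size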
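AMA1 (3D7) with his tag at 25 nM final met compounds first, then biotinylated RON2 peptide at 25 nM; detection used donor plus acceptor beads, 10 µg/mL apiece, read by AlphaScreen after 30 min at room temperature.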
HCV inhibitor – qHTS Assay for Inhibitors of Hepatitis C Virus (HCV); Huh7.5.1 HCVcc-Cre infection, luciferase reporter, 44 h; Potency, µM (highest dose often 41.8 µM), without a hit: top-dose activity change, negative = inhibition, usual class: inhibitors; actives 3.4% (n = 340,000)
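Infectious HCVcc-Cre (~0.5 moi) was added to cells just after compound, with cells seeded 4 h earlier at 1,000 per well. Luciferase activity after 44 h culture reported infection; substrate was incubated 15 min at room temperature before reading.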
Pf growth 96h – Primary qHTS for delayed death inhibitors of the malarial parasite plastid, 96 hour incubation; P. falciparum luciferase reporter growth, 96 h; Potency, µM (series often up to 28.7 µM), for inactives: at the highest dose activity change, negative = inhibition, hits mostly inhibitors; actives 6.9% (n = 320,000); AID 504834, 2011
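Compounds incubated with erythrocytes infected by luciferase-expressing P. falciparum (2% hematocrit, 0.05% parasitemia final) for 96 hours, 37 C in 5% CO2. Growth inhibition scored as decreased luciferase luminescence.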
AmpC detergent – qHTS Inhibitors of AmpC Beta-Lactamase (assay with detergent); AmpC hydrolysis of nitrocefin, absorbance 480 nm, 0.01% Triton; Potency, µM (top dose mostly 114 µM), for inactives: at the top dose activity change, negative = inhibition, most hits filed as inhibitors; actives 0.041% (n = 370,000); AID 485294, 2010;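 note: 0% = no-compound wells and -100% = no-enzyme wells; nearly all actives have a fitted effect of over 25% in size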
Target sequence (P00811 whole entry, looked up): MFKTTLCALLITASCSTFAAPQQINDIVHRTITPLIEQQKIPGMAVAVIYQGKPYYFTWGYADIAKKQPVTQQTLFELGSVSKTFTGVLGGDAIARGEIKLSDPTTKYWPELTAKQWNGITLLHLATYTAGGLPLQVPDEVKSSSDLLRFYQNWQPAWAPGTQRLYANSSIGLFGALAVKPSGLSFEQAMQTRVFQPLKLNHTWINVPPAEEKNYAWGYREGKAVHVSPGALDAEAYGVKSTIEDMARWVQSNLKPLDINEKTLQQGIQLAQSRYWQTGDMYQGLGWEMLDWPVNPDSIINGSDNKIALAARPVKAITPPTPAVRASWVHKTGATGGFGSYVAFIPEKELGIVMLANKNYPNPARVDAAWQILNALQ
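20 mM phosphate pH 7.0 + 0.01% (detergent screen) or 0.0001% Triton X-100; 5.3 nM AmpC reagent; cpd preinc 15 min RT; nitrocefin (800 uM stock) to start; A480 q20 s × 4 min; Activity was normalised to no-enzyme and no-compound control wells.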
AmpC inh no detg – qHTS Inhibitors of AmpC Beta-Lactamase (assay without detergent); P00811; AmpC nitrocefin hydrolysis, absorbance 480 nm, 0.0001% Triton; Potency, µM (doses to about 57.1 µM), for inactives: at the top dose activity change, negative = inhibition, actives largely listed as inhibitors; actives 0.52% (n = 330,000);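 note: plate controls were no compound for no effect and no enzyme for full effect; nearly all actives have a fitted effect of over 20% in size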
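20 mM phosphate pH 7.0 + 0.01% (detergent screen) or 0.0001% Triton X-100; 5.3 nM AmpC reagent; cpd preinc 15 min RT; nitrocefin (800 uM stock) to start; A480 q20 s × 4 min; Activity was normalised to no-enzyme and no-compound control wells.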
Starred values were filed as active, the others as inactive; u = inconclusive; x = not tested or not shown. Calls come from the whole dose curve; as a rule, active = well fitted curve in the direction sought with a large enough effect; inconclusive = small, poorly fitted or top-dose-only effect, or another doubt; inactive = no such curve, though single readings can be large; an effect the other way counts as inactive or inconclusive. Unless noted, % is set by controls: 0 for no effect and ±100 for the full control effect; potency is the fitted concentration of half-maximal effect.

SMILES | Pf growth 48h | AMA1-RON2 inh | HCV inhibitor | Pf growth 96h | AmpC detergent | AmpC inh no detg
CCOCCOC(=O)c1[nH]c2c(c1C)C(=O)CC(c1ccccc1)C2 (configuration not stated) | x | -11% | u | -1% | -15% | -15%
CCc1ccccc1NC(=O)N1CCCC(CCC(=O)N(C)CCc2ccccn2)C1 (configuration not stated) | -10% | 0% | 11% | u | 3% | -2%
O=C(N/N=C/c1sc(N2CCOCC2)nc1-c1ccccc1)c1cccc(S(=O)(=O)N2CCCC2)c1 | u | 19% | 3.5µM* | u | 4% | 53%
O=C(N/N=C(\Cc1ncc[nH]1)c1ccccc1)c1cccnc1 | 9.3µM* | -10% | u | u | -1% | -24%
COCC(=O)N(Cc1cc2cc(C)ccc2[nH]c1=O)c1ccc(C)c(C)c1 | -8% | 10% | 0% | 10µM* | u | 21%
CCCCC(=O)NC(c1ccc([N+](=O)[O-])cc1)c1c(O)ccc2ccccc12 (configuration not stated) | 10µM* | -28% | u | 63% | u | u
O=S(=O)(Nc1ccc2c(c1)nc1n2CCN(Cc2ccccc2)C1)c1ccccc1 | 66% | 11% | 5.6µM* | 39% | -3% | -14%
Cc1ccc(S(=O)(=O)N(C)c2ccc(OCC(=O)Nc3nc4ccccc4s3)cc2)cc1 | 4.7µM* | -13% | u | 3.3µM* | -6% | -33%
CSc1cc(-c2ccc(Cl)cc2)c(C(=O)NN)s1 | u | 45% | 3.5µM* | 12µM* | -6% | -43%
Cn1cc(CN2CCCC(C(=O)c3nccn3C)C2)c(-c2cccc(Cl)c2)n1 (configuration not stated) | 21% | 7% | -15% | u | 10% | 53%
CC1=C(C(=O)OC(C)C)C(c2ccc(Cl)cc2)n2c(s/c(=C\c3ccc(OCC(=O)O)cc3)c2=O)=N1 (configuration not stated) | 12µM* | -20% | -11% | 7.4µM* | u | -11%
CCCCCOc1ccccc1CN1C(=O)C(=O)c2cc(C)ccc21 | x | x | x | x | 0% | x
COc1ccc(-c2noc(CN(C(=O)c3c(-c4ccccc4Cl)noc3C)C(C)C)n2)cc1 | 10µM* | -8% | u | x | -9% | 28%
Cc1nc2ccccc2n1CCc1nc2c3ccccc3nc(SCc3ccc(F)cc3)n2n1 | x | x | x | x | -9% | x
CCn1c(=O)n(CC)c2cc(N)ccc21 | u | -4% | -28% | -17% | 0% | 19%
CSc1ccc(CN(C)C(=O)C(c2ccccc2)c2ccccc2)cc1 | 8.3µM* | 0% | u | u | -6% | -14%
COc1ccc(NC(=O)N2CCC(CN3CCCC3)CC2)c(OC)c1 | x | x | x | x | 16% | x
CCn1cc(C2=NOC(C(=O)Nc3ccc4c(c3)OCO4)C2)c(C)n1 (configuration not stated) | u | -8% | u | 0.52µM* | -11% | -11%
Oc1[nH]c2ccccc2c1C1=NCCCC1 | 3% | -9% | 35µM* | u | u | -17%
N#Cc1c(-c2ccccc2)cc(-c2ccccc2)nc1SCC(O)CS(=O)(=O)Cc1ccccc1 (configuration not stated) | x | x | x | x | -7% | x
CCOCCCNC(=O)C1CCN(S(=O)(=O)c2cc(Br)cc3c2N(C(=O)CC)CC3)CC1 | u | 3% | -8% | u | u | 135%
CC1CN(S(=O)(=O)c2cccc(C(=O)Nc3cc(Cl)ccc3N3CCOCC3)c2)CC(C)O1 (configuration not stated) | 9.3µM* | -11% | u | 9.3µM* | -10% | 81%
CC(CNC(=O)c1sc2ncccc2c1-n1cccc1)c1ccccc1 (configuration not stated) | x | x | x | x | -3% | x
CCc1ccc2c(c1)C1(C(=O)N2)N2CCCC2C(C(=O)c2ccc3ccccc3c2)C12C(=O)Nc1ccccc12 (configuration not stated) | u | -11% | u | 2.3µM* | -10% | -28%

High-throughput results deposited in PubChem BioAssay by National Center for Advancing Translational Sciences (NCATS).
